Calls of active or inactive are those of the source. The calls were made as follows: active = hit-call score of the fitted dose curve at least 0.9, where 1 is the maximum; inactive = score below 0.9.

A short description of one experiment: ATG_FoxO_CIS: Attagene CIS-FACTORIAL HepG2 Assay for human Forkhead box O (FoxO) (AID 2282943). Particulars: HepG2 Attagene cis-reporter, FoxO element, mRNA; actives raise or lower the signal. In short, it runs like this: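 HepG2 cells transiently transfected with cis-promoter-driven multiple reporter transcription units; 24 h after chemical dosing, reporter mRNA quantified by RT-PCR, fluorescent primer extension, HpaI digestion and capillary electrophoresis. Bidirectional fitting versus DMSO baseline.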
`CCOC(=O)CC(C)O` (stereo not drawn): the outcome was inactive. On the same count and under the same terms, the result for `CC1(C)O[C@@H]2[C@@H](CO[C@@]3(COS(N)(=O)=O)OC(C)(C)O[C@@H]23)O1` reads “inactive”. Still for that read-out and setting: with `C=CC(C)C#N` (stereo not drawn) the entry was “inactive”; with `CC/C=C\CC/C=C/CO`, “inactive”. The same measure, in the same setting: with `CS(=O)(=O)c1ccc(C2=C(c3ccccc3)C(=O)OC2)cc1` the entry was “inactive”; with `COC(=O)Nc1ccc(Cl)c(Cl)c1`, “inactive”; with `Oc1c(Cl)cc(Cl)c(Cl)c1Cc1c(O)c(Cl)cc(Cl)c1Cl`, “inactive”. `N#Cc1ccc(CC(=O)c2cccc(C(F)(F)F)c2)cc1`: the compound was classed as inactive. Still for that read-out and setting: the result for `COS(=O)(=O)O` reads “inactive”; that for `CCCCCCOC(=O)CCC`, “inactive”. On to `CSCCC=O`, for which the outcome was inactive. As to `Brc1ccc(Br)c(Br)c1`, the compound was classed as inactive.

As for `Cc1cc(C)nc(NS(=O)(=O)c2ccc(N)cc2)n1`, the compound was classed as inactive. Take `CCOCCOCCOCC`: the outcome was inactive.

Take `C=C1C[C@]23C[C@@]1(O)CC[C@H]2[C@@]12C=C[C@H](O)[C@@](C)(C(=O)O1)[C@H]2[C@@H]3C(=O)O`: the outcome was inactive. Still for that read-out and setting: with `OCc1cccc(Oc2ccccc2)c1` the entry was “inactive”; with `C=CCN(CC=C)CC=C`, “inactive”. On the same count and under the same terms, with `Cc1cc(=O)oc2cc(N(C)C)ccc12` the entry was “inactive”. For the compound `CCCCOCC`, the call was inactive. Same read-out and setting: the result for `C1CCCCC1` reads “inactive”. For orientation: AC50 means the midpoint of the concentration-response curve, whichever way the signal moves. As to `CC1=CC[C@@]23C[C@@H]1C(C)(C)[C@@H]2CC[C@H]3C`, the AC50 is 157 µM (active).

`O=C1NC2NC(=O)NC2N1` (stereo not drawn): the result was inactive. On the same count and under the same terms, with `Nc1ccc(NCCO)c([N+](=O)[O-])c1` the entry was “inactive”; with `CC(C)(CO)[C@@H](O)C(=O)NCCC(=O)O`, “inactive”. Still for that read-out and setting: with `C[Si](C)(C)O[Si](C)(C)C` the entry was “inactive”.

Another experiment in a line: ATG_GATA_CIS: Attagene CIS-FACTORIAL HepG2 Assay for human GATA Binding Protein (AID 2282944). To be noted: HepG2 GATA cis-element reporter, Attagene multiplex mRNA; actives raise or lower the signal. The procedure, abridged: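 After transfecting HepG2 cells with multiple cis-regulated reporter units, chemicals are dosed for 24 h; isolated RNA undergoes RT-PCR and fluorescent labeling before capillary electrophoresis, with activity expressed against DMSO.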
In the case of `CCOC(=O)CC(C)O` (stereo not drawn), the outcome was inactive. For `CCCC(=O)OCCc1ccccc1`, the outcome was inactive. For `CC1(C)O[C@@H]2[C@@H](CO[C@@]3(COS(N)(=O)=O)OC(C)(C)O[C@@H]23)O1`, the compound was classed as inactive.

On to `[Cl][Au]([Cl])[Cl]`, for which the call was inactive. The same measure, in the same setting: with `CCCCCC(C=O)=Cc1ccccc1` the entry was “inactive”; with `C=CC(C)C#N` (stereo not drawn), “inactive”. Turning to `C[C@H]1O[C@@H](O[C@H]2[C@@H](O)C[C@H](O[C@H]3[C@@H](O)C[C@H](O[C@H]4CC[C@@]5(C)[C@H](CC[C@@H]6[C@@H]5C[C@@H](O)[C@]5(C)[C@@H](C7=CC(=O)OC7)CC[C@]65O)C4)O[C@@H]3C)O[C@@H]2C)C[C@H](O)[C@@H]1O`, the AC50 was 0.335 µM (active). For `ClC(c1ccccc1)(c1ccccc1)c1ccccc1`, the outcome was inactive. Still for that read-out and setting: with `O=c1c(O)c(-c2ccc(O)cc2)oc2cc(O)cc(O)c12` the entry was “inactive”. Same read-out and setting: with `CN1CCOCC1` the entry was “inactive”.

For `CC/C=C\CC/C=C/CO`, the outcome was inactive. Still for that read-out and setting: with `CS(=O)(=O)c1ccc(C2=C(c3ccccc3)C(=O)OC2)cc1` the entry was “inactive”; with `CC1C2CC(CC2C2CCCC(O)C2)C1(C)C` (stereo not drawn), “inactive”; with `COC(=O)Nc1ccc(Cl)c(Cl)c1`, “inactive”.

Turning to `CC(O)C1CCCCC1` (stereo not drawn), the outcome was inactive. Same read-out and setting: the result for `Oc1c(Cl)cc(Cl)c(Cl)c1Cc1c(O)c(Cl)cc(Cl)c1Cl` reads “inactive”; that for `N#Cc1ccc(CC(=O)c2cccc(C(F)(F)F)c2)cc1`, “inactive”. The same measure, in the same setting: with `COS(=O)(=O)O` the entry was “inactive”. On the same count and under the same terms, with `CCCCCCOC(=O)CCC` the entry was “inactive”; with `COC(C)(C)CCCC(C)CC=O` (stereo not drawn), “inactive”. Turning to `CSCCC=O`, the compound was called inactive. Same read-out and setting: with `Brc1ccc(Br)c(Br)c1` the entry was “inactive”; with `Cc1cc(C)nc(NS(=O)(=O)c2ccc(N)cc2)n1`, “inactive”; with `CCOCCOCCOCC`, “inactive”. Still for that read-out and setting: the result for `C=C1C[C@]23C[C@@]1(O)CC[C@H]2[C@@]12C=C[C@H](O)[C@@](C)(C(=O)O1)[C@H]2[C@@H]3C(=O)O` reads “inactive”; that for `OCc1cccc(Oc2ccccc2)c1`, “inactive”; that for `C=CCN(CC=C)CC=C`, “inactive”.

As to `CC(C)(N=C=O)c1cccc(C(C)(C)N=C=O)c1`, the compound was classed as inactive. Still for that read-out and setting: with `C[Si]1(C)O[Si](C)(C)O[Si](C)(C)O1` the entry was “inactive”.

In the case of `CCOc1ccccc1O`, the result was inactive.

Take `Cc1cc(=O)oc2cc(N(C)C)ccc12`: the call was inactive. Regarding `CCCCOCC`, the result was inactive. The same measure, in the same setting: with `C1CCCCC1` the entry was “inactive”; with `CC1=CC[C@@]23C[C@@H]1C(C)(C)[C@@H]2CC[C@H]3C`, “inactive”. With `O=C1NC2NC(=O)NC2N1` (stereo not drawn), the compound was called inactive.

For the compound `Nc1ccc(NCCO)c([N+](=O)[O-])c1`, the compound was called inactive. The same measure, in the same setting: the result for `CC(C)(CO)[C@@H](O)C(=O)NCCC(=O)O` reads “inactive”; that for `C[Si](C)(C)O[Si](C)(C)C`, “inactive”.

The values above are taken from PubChem BioAssay (EPA / NIEHS).
